A selection: hits, their analogues and other compounds. The true share with any hit is near 10%.
Lamin A splicing = modulators of lamin A splicing; HeLa LMNA splicing GFP/RFP minigene ratio, 48 h; Potency, µM (top dose mostly 46.1 µM), actives largely listed as inhibitors; 200,000 compounds, 0.01% hits; AID 1487; active means well fitted inhibition curve with a large enough effect in the signal ratio, with a control signal flat, not every such curve was filed as active; inconclusive means small, poorly fitted or top-dose-only effect, or effect the other way, or a change in a side signal; the % refers to the signal ratio
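S3 HeLa cells stably expressing lamin A-EGFP splicing minigene plus DsRed2, 600 cells/well, 48 h compound exposure at 37C. Laser-scanning cytometry; analysed as GFP (500-530 nm)/RFP (575-640 nm) total intensity ratio; 0.5% DMSO vehicle.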
HPGD block = inhibitors of human 15-hydroxyprostaglandin dehydrogenase (HPGD); 150,000 compounds, 4.3% hits; AID 894; Potency, µM, actives largely listed as inhibitors; purified HPGD, NADH fluorescence kinetic, PGE2 substrate
Target sequence (P15428 whole entry, looked up): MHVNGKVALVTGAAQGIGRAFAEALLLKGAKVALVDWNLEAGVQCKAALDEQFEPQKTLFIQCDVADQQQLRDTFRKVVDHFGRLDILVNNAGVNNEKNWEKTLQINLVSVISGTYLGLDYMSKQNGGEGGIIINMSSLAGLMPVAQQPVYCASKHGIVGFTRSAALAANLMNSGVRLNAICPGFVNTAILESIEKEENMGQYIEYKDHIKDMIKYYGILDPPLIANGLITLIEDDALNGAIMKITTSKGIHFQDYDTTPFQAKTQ
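20 nM HPGD preincubated 15 min at room temperature with compound in 50 mM Tris-HCl pH 8, 0.01% Tween 20. Started with 1 mM NAD+ and 30 uM prostaglandin E2; NADH fluorescence (360/450 nm) read 5 times over 30-s intervals, last minus first.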
IMPase cell inh = membrane-permeable compound that blocks inositol monophosphatase; 120,000 tested, under 10 active; CHO-M1 cells, IP1 accumulation, HTRF TR-FRET ratio; inhibition (IP1 accumulation), % at 46.1 µM; P97697; active means well fitted curve in the direction sought with a large enough effect in the signal ratio, not every such curve was filed as active; inconclusive means small, poorly fitted or top-dose-only effect, or a change in a side signal; inactive means no such curve, though single readings can be large or run the other way; the % refers to the signal ratio;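 further: cells stimulated with carbachol in lithium chloride buffer; higher means more IMPase inhibition seen as more IP1 and lower FRET ratio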
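The IP-One HTRF competitive assay in carbachol-stimulated CHO-M1 cells quantifies cellular IP1. Compounds spanned up to 46 uM final, and activity is expressed as AC50 from concentration-response fits of the ratio and donor data.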
Luc counter = Kinase-Glo luciferase inhibition (counter-screen); Q27757; Kinase-Glo luciferase, ATP luminescence, 8 min; 200,000 compounds, 0.28% hits; Potency, µM (highest dose often 38.3 µM), most hits filed as inhibitors; active means well fitted inhibition curve with a large enough effect; inconclusive means small, poorly fitted or top-dose-only effect; further: nearly all actives have a fitted effect of over 60% in size
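Compound is pinned into ATP-containing buffer (10 uM ATP, imidazole pH 7.2, 7 mM MgCl2). Kinase-Glo luciferase reagent is then added. Light output is recorded following an 8-min room-temperature incubation.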
ALDH1A1 inh = ALDH1A1 (human) enzyme inhibition | P00352 | Purified ALDH1A1, NADH fluorescence, propionaldehyde substrate | Potency, µM (doses to about 75.3 µM), most hits filed as inhibitors | 220,000 compounds, 7.3% hits | AID 1030
Target sequence (P00352 whole entry, looked up): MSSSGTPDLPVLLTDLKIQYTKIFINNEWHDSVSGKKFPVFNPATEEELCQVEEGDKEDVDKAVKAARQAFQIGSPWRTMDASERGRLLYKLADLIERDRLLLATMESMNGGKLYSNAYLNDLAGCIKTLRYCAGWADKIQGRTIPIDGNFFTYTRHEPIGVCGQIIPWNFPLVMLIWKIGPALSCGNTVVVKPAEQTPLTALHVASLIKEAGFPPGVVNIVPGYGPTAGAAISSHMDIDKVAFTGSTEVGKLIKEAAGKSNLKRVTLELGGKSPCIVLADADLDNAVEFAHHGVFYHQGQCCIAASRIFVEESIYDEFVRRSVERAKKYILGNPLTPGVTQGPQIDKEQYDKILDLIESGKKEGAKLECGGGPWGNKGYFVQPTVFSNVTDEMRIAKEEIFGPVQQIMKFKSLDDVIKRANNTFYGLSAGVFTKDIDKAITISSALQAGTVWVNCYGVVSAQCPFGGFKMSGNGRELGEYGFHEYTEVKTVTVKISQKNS
PNC inhibitor = perinucleolar compartment assembly inhibition; PC3M PTB-GFP, PNC prevalence imaging, 16 h; hits give low values; activity change (PNC), negative = inhibition, % at 10 µM; 140,000 compounds, 3.1% hits;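 active means readout at or below -70, meaning at least 70% loss of cells showing the perinucleolar compartment, a nuclear body marking cancer cells; inconclusive means readout between -30 and a set limit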
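Compounds are pinned in duplicate onto adhered PC3M cells stably expressing GFP-tagged PTB and incubated 16 h at 37 C. Cells are then fixed, nuclei stained with Hoechst, and PNC-positive cells counted.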
Hits are given with their value; . = inactive; ? = inconclusive; / = not tested or not shown; [ ] = dose if it differs, or a comment. Unless noted, the call rests on the fitted dose curve; in most records, active means well fitted inhibition curve with a large enough effect (not every such curve was filed as active); inconclusive means small, poorly fitted or top-dose-only effect, or another doubt; inactive means no such curve, though single readings can be large or run the other way.

SMILES	Lamin A splicing	HPGD block	IMPase cell inh	Luc counter	ALDH1A1 inh	PNC inhibitor
COc1ccccc1-c1cn[nH]c(=S)n1	.	22.4µM	.	.	7.08µM	.
CC(=O)O[C@H]1CC[C@@]2(C)C(=CC[C@@H]3[C@H]4CC[C@@H]([C@H](C)C(=O)O)[C@]4(C)CC[C@H]32)C1	/	.	/	.[7.66 µM]	.[13.5 µM]	/
CCC(Sc1nnc(-c2ccc(OC)cc2)c(-c2ccc(OC)cc2)n1)C(=O)Nc1cccc(OC)c1 (stereo not given)	.	/	/	/	/	/
O=C(COc1ccccc1)NNC(=O)COc1ccc([N+](=O)[O-])cc1	/	/	/	.	.	/
CCCCCCCCCCCCCCC/C=C/[C@@H](O)[C@H](NC(=O)CCCCCCCCCCCCC)OC (tested in a mixture with another compound)	.	.	/	.	?	/
CCNc1ncc2nc(-c3ccc(Cl)cc3)c(=O)n(-c3ccc(OC)cc3)c2n1	.	/	/	/	?	/
C/C(=N\Nc1nc2c(s1)CCCC2)c1ccccc1	.	.	.	.	25µM	.
CCOC(=O)c1c(C)[nH]c(CCC(=O)NCc2ccccc2Cl)c1C	.	/	/	/	/	/
Cc1ccc(S(=O)(=O)n2nc(C)cc2C)cc1	.	.	.	.	.	.
Cn1cc(SCC(=O)Nc2nc3ccccc3s2)c2ccccc21	?	.	.	.	.	-89
CCOC(=O)CSC1=C(C#N)C(c2ccccc2OCC)C(C#N)C(=O)N1 (stereo not given)	?	.	.	.	?	.
O=C(CCc1ccc(S(=O)(=O)NCc2ccccc2)cc1)NCc1ccco1	?	.	/	.	?	.
CCOc1ccc(NCc2cc3c(C(C)(C)C)nn(-c4ccccc4)c3[nH]c2=O)cc1	.	.	.	.	?	.
Cc1nc2cc3nc(C)sc3cc2s1	.	13µM	.	.	1.8µM	.
CCN(CC)c1ccc2c(c1)oc(=O)c1c(Cl)cc(=O)oc12	?	5.6µM	.	.	2.2µM	.
CSc1cccc(NC(=O)CN(C)S(=O)(=O)c2ccc3c(c2)CCCN3C(C)=O)c1	.	/	/	/	/	/
O=C(C1CCN(S(=O)(=O)c2ccc(Cl)cc2)CC1)N1CCOCC1	.	.	.	.	.	?
CCN(CC(=O)NC1CCS(=O)(=O)C1)S(=O)(=O)c1ccc2ccccc2c1 (stereo not given)	.	.	/	.	.	.
O=C(/C=C/c1ccccc1)Nc1cccc(S(=O)(=O)Nc2ccccc2F)c1	?	2µM	/	.	0.79µM	.
O=C(c1csnn1)N1CCC2(CC1)CN(c1ccccn1)C2	/	?	/	.	?	/
O=C1Nc2ccccc2C1=Nc1cccc2ncccc12	/	.	/	.[7.66 µM]	.[13.5 µM]	/
CCCNS(=O)(=O)c1ccc2nc(NC(=O)c3ccc(F)cc3)sc2c1	.	/	/	/	/	/
Cc1cc(C(=O)Nc2sc3c(c2C#N)CCC3)no1	.	.	.	.	?	-85.4
COc1cccc(/C=N/Nc2ccc(S(=O)(=O)O)cc2)c1O	.	31.6µM	.	?	10µM	.
CCN(CC)S(=O)(=O)c1ccc(NC(=O)c2cc3ccc4cccnc4c3[nH]2)cc1	.	/	/	/	/	/
SMILES	Lamin A splicing	HPGD block	IMPase cell inh	Luc counter	ALDH1A1 inh	PNC inhibitor
CC(SCc1ccccc1)C(=O)NN=C1CCN(C)CC1 (stereo not given)	.	.	.	.	1.3µM	.
O=C(Nc1ccccc1C(=O)O)/C(=C/c1ccc([N+](=O)[O-])cc1)NC(=O)c1ccc(Br)o1	/	/	/	.	10µM	/
O=C(Cn1c(COc2ccccc2)nc2ccccc21)Nc1cc(Cl)ccc1Cl	.	.	/	.	.	.
Cc1ccc(CN(C(=O)c2csnn2)C(C(=O)NC2CCCC2)c2ccc(C)o2)cc1 (stereo not given)	.	.	.	.	14µM	.
O=C(NCc1ccc2c(c1)CCN2C(=O)c1ccc(F)cc1)c1ccco1	.	/	/	/	/	/
Cc1ccc(Sc2ccc(/C=N/O)cc2[N+](=O)[O-])cc1	?	.	.	.	.	.
CCOC(=O)/C(C#N)=C/c1cc2ccccc2nc1N1CCOCC1	.	.	/	.	25µM	.
COc1ccccc1NC(=O)C1=C(C)Nc2nc(CCCO)nn2C1c1ccc2c(c1)OCO2 (stereo not given)	.	?	.	.	14.1µM	.
CCCCNC(=O)c1ccc(N2CCOCC2)c(NS(=O)(=O)c2ccc(OC)cc2)c1	.	.	.	.	8.9µM	?
COc1ccc2[nH]c(C)c(CCN3C(=O)C4C5C=CC(C5)C4C3=O)c2c1 (stereo not given)	.	.	.	.	13µM	.
COc1cc(OC)c(Nc2c3c(nc4nc(-c5cccs5)nn24)CCCC3)cc1Cl	.	/	/	/	/	/
CCCn1c(C)nc2c(NCCCCN3CCCC3)nc(C)nc21	/	.	/	.	.	/
O=S1(=O)N=C(Nc2ccc(N3CCOCC3)cc2)c2ccccc21	.	.	.	.	.	.
COc1ccc(Cl)cc1NC(=O)CN1C(=O)CCS(=O)(=O)c2ccccc21	.	.	.	.	.	-100
CN1C(=O)/C(=N/OC(=O)c2ccccc2)c2ccccc21	.	14.1µM	.	.	?	.
Cc1nnc2c3ccccc3nc(Nc3ccccc3C(=O)O)n12	/	/	.	/	/	/
CC(Sc1nnc(NC2CCCCC2)s1)C(=O)Nc1ccc2c(c1)C(=O)c1ccccc1C2=O (stereo not given)	.	?	/	.	25.1µM	.
CN(C)C(=O)c1ccc(-c2nnc(NCc3ccccc3)c3ccccc23)cc1	.	2.51µM	.	.	?	.
CN(C)c1ccc(C=NCCC2(O)CCOC(C)(C)C2)cc1 (stereo not given)	.	.	?	.	0.56µM	.
Cc1cc(C(=O)COC(=O)c2n[nH]c3ccccc23)c(C)n1CC1CCCO1 (stereo not given)	?	28µM	.	?	.	?
CCOC(=O)c1ccc(N/C=C/C(=O)c2ccc(OC)c(OC)c2)cc1	.	.	.	.	.	?
CC(C)NS(=O)(=O)c1ccc(CCC(=O)Nc2ccc3c(c2)OCO3)cc1	.	.	.	.	0.4µM	?
C=CCOc1c(Cl)cc(CNc2nccs2)cc1OC	.	/	/	.	13µM	/
O=c1c(N2CCc3ccccc3C2)csc2ccc(F)cc12	.	/	/	/	/	/
Cc1nnc(S(=O)(=O)c2ccc(N=Nc3c(N)nc(N)nc3N)cc2)s1	/	.	/	.[7.66 µM]	.[13.5 µM]	/
SMILES	Lamin A splicing	HPGD block	IMPase cell inh	Luc counter	ALDH1A1 inh	PNC inhibitor
C=CCN1C(=O)C(CC(=O)Nc2ccc(OC)cc2)SC1=Nc1ccc(S(N)(=O)=O)cc1 (stereo not given)	/	/	/	/	7.9µM	/
Cc1sc2c(c1C)CN(Cc1ccncc1)CN2C(=O)c1ccco1	.	.	.	.	25µM	.
CC(=O)c1ccc(N2CCN(C(=O)c3ccc(NC(=O)C4CCCO4)cc3)CC2)cc1 (stereo not given)	.	25.1µM	.	.	.	.
CCCC[C@@H]1C[C@H]1C(NC(=O)c1ccco1)c1ccccc1 (stereo not given in full)	/	.	/	.	25.1µM	/
COc1ccc(CNC(=O)C2COc3ccccc3O2)cc1 (stereo not given)	.	14µM	.	.	.	-100
CCN(CC)S(=O)(=O)c1ccc2c(c1)nc(CN(C)C(=O)Nc1ccc(F)cc1)n2C	.	/	/	/	/	/
Cc1cc(O)c(C(C)C)cc1Cl	?	.	/	.	.	/
CCOc1cc2c3c(c1)C(C)CC(C)(C)N3C(=O)C2=O (stereo not given)	.	.	.	.	0.4µM	.

Screening results (PubChem BioAssay)
